Data on 40 compounds can be found in PubChem BioAssay (NCATS).

Each structure is given as a SMILES string. Records with an inconclusive call do not appear. Activity calls are given as the source filed them. Calls come from the whole dose curve.

Chain of Peroxisome proliferator-activated receptor delta (Homo sapiens) (Q03181 whole entry, looked up): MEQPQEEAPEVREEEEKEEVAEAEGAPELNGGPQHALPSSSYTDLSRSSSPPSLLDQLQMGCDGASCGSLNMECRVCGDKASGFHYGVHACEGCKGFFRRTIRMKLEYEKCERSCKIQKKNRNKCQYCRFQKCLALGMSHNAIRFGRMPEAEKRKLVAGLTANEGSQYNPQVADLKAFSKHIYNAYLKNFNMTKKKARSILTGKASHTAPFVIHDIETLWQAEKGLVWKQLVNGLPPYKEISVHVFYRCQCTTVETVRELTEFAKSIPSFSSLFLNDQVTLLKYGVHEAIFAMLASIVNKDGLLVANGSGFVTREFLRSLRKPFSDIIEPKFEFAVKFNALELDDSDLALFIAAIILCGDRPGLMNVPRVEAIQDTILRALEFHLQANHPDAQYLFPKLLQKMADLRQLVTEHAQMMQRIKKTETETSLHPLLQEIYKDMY

This assay addresses Peroxisome proliferator-activated receptor delta (Homo sapiens) (UniProt Q03181). In words: qHTS assay for small molecule agonists of peroxisome proliferator-activated receptor delta signaling (AID 588534). The following applies: HEK293T PPARdelta-UAS-bla, beta-lactamase ratio, 18 h; series mostly up to 76.7 µM. From the text: NIH Chemical Genomics Center [NCGC] U.S. Environmental Protection Agency [EPA] National Institutes of Environmental Health Sciences [NIEHS] National Toxicology Program [NTP] NCGC Assay Overview The Peroxisome proliferator-activated receptors (PPARs) are lipid-activated transcription factors of the nuclear receptor superfamily with three distinct subtypes namely PPAR alpha, PPAR delta (also called PPAR beta) and PPAR gamma. All these subtypes heterodimerizes with Retinoid X receptor (RXR) and have different physiological functions. […] This role of PPAR delta implicates the potential use of its ligands in the treatment of metabolic disorders.
Compounds were screened in a titration series in 1536-well format. […] Concentration-response titration points for each compound were fitted to the Hill equation yielding concentrations of half-maximal stimulation (EC50) and maximal response (efficacy) values. qHTS protocol for PPAR-delta beta-lactamase assay in agonist mode [Step] [Parameter] [Value] [Description] 1. Reagent; 6 uL; 4000 cells/well 2. Incubation; 37 C for 5 hrs 3. Compounds; 23 nL; 0.59 nM to 92 uM 4. […] Incubation; 37 C for 18 hrs 6. Detection reagent; 1 uL of CCF4-dye 7. Incubation; RT for 2 hrs 8. Detection; Fluorescence; Envision plate reader
Turning to `CCOc1ccccc1C(N)=O`, the outcome was inactive.

As to `COc1cccc2c1C(=O)c1c(O)c3c(c(O)c1C2=O)C[C@@](O)(C(C)=O)C[C@@H]3O[C@H]1C[C@H](N)[C@H](O)[C@H](C)O1`, the outcome was inactive.

With `FC(F)(F)C(Cl)Br` (stereo not given), the result was inactive.

For the compound `C[C@]12CCC(=O)C=C1CC[C@@H]1[C@@H]2C(=O)C[C@@]2(C)[C@H]1CC[C@]2(O)C(=O)CO`, the outcome was inactive.

Regarding `C#C[C@]1(O)CC[C@H]2[C@@H]3CCc4cc(O)ccc4[C@H]3CC[C@@]21C`, the outcome was inactive.

With `Nc1ccn([C@H]2CC[C@@H](CO)O2)c(=O)n1`, the outcome was inactive.

As to `O=C1C(c2[nH]c3ccccc3c2O)=Nc2ccccc21`, the result was inactive.

Take `CCOC(=O)C(C)(C)Oc1ccc(Cl)cc1`: the result was inactive.

On to `CC1(C)[C@@H]2CC[C@@]1(C)C(=O)C2`, for which the outcome was inactive.

Take `O=C1c2cccc(O)c2C(=O)c2c(O)cccc21`: the result was inactive.

In the case of `NCCNc1cccc2ccccc12`, the result was inactive.

Consider `C/C=C/c1ccc(O)c(OC)c1`, for which the result was inactive.

As to `CC(=O)[C@@]1(O)CC[C@H]2[C@@H]3CCC4=CC(=O)CC[C@]4(C)[C@H]3CC[C@@]21C`, the result was inactive.

Take `COCC(=O)N(c1c(C)cccc1C)C(C)C(=O)OC` (stereo not given): the result was inactive.

As for `Cn1cnc2c1c(=O)[nH]c(=O)n2C`, the outcome was inactive.

Consider `O=C1O[C@H]([C@@H](O)CO)C(O)=C1O`, for which the result was inactive.

For `COc1ccc(C(Cl)=C(c2ccc(OC)cc2)c2ccc(OC)cc2)cc1`, the result was inactive.

Take `COP(=O)(OC)OC=C(Cl)Cl`: the outcome was inactive.

Regarding `CN(C)C(=S)SC(=S)N(C)C`, the result was inactive.

In the case of `C=CCOC(Cn1ccnc1)c1ccc(Cl)cc1Cl` (stereo not given), the outcome was inactive.

Turning to `O=C(CCl)c1ccc(Cl)cc1Cl`, the result was inactive.

As to `CN(C)CCC(c1ccccc1)c1ccccn1` (stereo not given), the outcome was inactive.

For the compound `CC(=O)OC/C=C(C)/C=C/C=C(C)/C=C/C1=C(C)CCCC1(C)C`, the outcome was inactive.

`CC(=O)Oc1ccc(C(c2ccc(OC(C)=O)cc2)c2ccccn2)cc1`: the result was inactive.

As for `CNC(=O)Oc1cccc2ccccc12`, the result was inactive.

`c1ccc2[nH]c(-c3cscn3)nc2c1`: the outcome was inactive.

In the case of `COP(=O)(OC)C(O)C(Cl)(Cl)Cl` (stereo not given), the outcome was inactive.

As for `CCN(CC)C(=O)c1cccc(C)c1`, the result was inactive.

For the compound `Oc1c(Br)cc(Br)cc1Br`, the outcome was inactive.

Turning to `CCC(=O)O[C@H]1CC[C@H]2[C@@H]3CCC4=CC(=O)CC[C@]4(C)[C@H]3CC[C@]12C`, the outcome was inactive.

Regarding `C[C@]12C=CC(=O)C=C1CC[C@H]1[C@@H]3C[C@@H](O)[C@](O)(C(=O)CO)[C@@]3(C)C[C@H](O)[C@@]12F`, the outcome was inactive.

Regarding `Cc1c(N(C)C)c(=O)n(-c2ccccc2)n1C`, the outcome was inactive.

Turning to `C[C@@H]1C[C@@H]([C@H](O)CC2CC(=O)NC(=O)C2)C(=O)[C@@H](C)C1`, the outcome was inactive.

As to `CCCCCCCCCCCC[N+](C)(C)Cc1ccccc1`, the result was inactive.

Consider `CN(C)C(=O)Nc1ccc(Cl)c(Cl)c1`, for which the result was inactive.

With `N[C@@H](Cc1c[nH]c2ccc(O)cc12)C(=O)O`, the outcome was inactive.

On to `Oc1ccc(Cl)cc1Cc1cc(Cl)ccc1O`, for which the outcome was inactive.

Turning to `CCCCCCCCCCCC[N+](C)(C)CCOc1ccccc1`, the result was inactive.

Regarding `CCCCCCCCCCCCCCCC[n+]1ccccc1`, the outcome was inactive.

On to `CN(C)C(=S)SSC(=S)N(C)C`, for which the outcome was inactive.
